Compound activity from PubChem.
Tau fluor counter: Counterscreen qHTS for Inhibitors of Tau Fibril Formation, Fluorescence Polarization. actives 0.93% (n = 280,000). AID 1463, 2008. Potency, µM (top dose mostly 57.7 µM). tau K18 P301L Alexa594 fluorescence, heparin fibrillization; further: nearly all actives have a fitted effect of over 55% in size
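Human K18 P301L tau (15 uM unlabeled plus 0.24 uM Alexa 594-labeled, final) in 100 mM sodium acetate pH 7 was mixed with compound and 20 uM heparin and incubated 6 hr at 37 C.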
Tau ThT inhib: qHTS for Inhibitors of Tau Fibril Formation, Thioflavin T Binding; actives 2.1% (n = 270,000); Potency, µM (highest dose often 57.4 µM), usual class: inhibitors; recombinant tau K18 P301L (four-repeat tau fragment), heparin-induced fibrillization, ThT fluorescence; Microtubule-associated protein tau (Homo sapiens), P10636; AID 1460, 2008; further: nearly all actives have a fitted effect of over 55% in size
Target sequence (P10636 561-689 P618L limits assumed): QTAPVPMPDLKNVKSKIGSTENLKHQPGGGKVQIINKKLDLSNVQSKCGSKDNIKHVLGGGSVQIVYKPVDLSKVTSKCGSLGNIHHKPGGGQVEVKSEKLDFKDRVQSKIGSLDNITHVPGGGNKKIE
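K18 P301L tau (15 uM + 0.24 uM Alexa 594-tagged), heparin 20 uM, NaOAc pH 7, 6 h 37 C; ThT 30 uM, 1 h RT, ex 450/em 510 nm.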
FBPA coupling cs: qHTS Assay for Inhibitors of Fructose-1,6-bisphosphate Aldolase from Giardia Lamblia: Coupling assay counterscreen | coupling enzyme system counterscreen, AmpLite Red fluorescence | activity change, negative = inhibition, % at 58.2 µM, hits read low | actives 0.67% (n = 290,000) | AID 2472, 2010; in the data active means activity change below about -30%
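Compounds tested against the coupling enzymes alone at 57.5 uM final; readout was AmpLite Red fluorescence (525/598 nm) after 20 min at RT.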
JMJD2E inh: qHTS Assay for Inhibitors of Human Jumonji Domain Containing 2E (JMJD2E); actives 1.6% (n = 230,000); Lysine-specific demethylase 4E (Homo sapiens), B2RXH2; JMJD2E catalytic domain, FDH-coupled NADH fluorescence (FDH is formaldehyde dehydrogenase); AID 2147, 2009; Potency, µM (titrated, usually from 57.1 µM), usual class: inhibitors; active means well fitted inhibition curve with a large enough effect, not every such curve was filed as active; inconclusive means small, poorly fitted or top-dose-only effect, or another doubt; inactive means no such curve, though single readings can be large or run the other way; further: nearly all actives have a fitted effect of over 50% in size
Target sequence (B2RXH2 1-337 limits assumed): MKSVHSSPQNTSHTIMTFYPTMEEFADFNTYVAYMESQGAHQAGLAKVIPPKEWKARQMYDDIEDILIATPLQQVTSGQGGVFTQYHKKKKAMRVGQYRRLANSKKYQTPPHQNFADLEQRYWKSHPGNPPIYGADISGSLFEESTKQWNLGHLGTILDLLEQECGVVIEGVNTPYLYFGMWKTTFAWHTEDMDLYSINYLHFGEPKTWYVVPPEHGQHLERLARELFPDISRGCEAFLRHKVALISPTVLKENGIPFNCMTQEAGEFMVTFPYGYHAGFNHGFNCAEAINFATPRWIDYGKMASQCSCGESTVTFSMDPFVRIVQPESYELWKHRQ
Tau fibril FP: qHTS for Inhibitors of Tau Fibril Formation, Fluorescence Polarization | Microtubule-associated protein tau (Homo sapiens), P10636 | K18 P301L tau heparin fibrillization, Alexa594 FP, 6 h | AID 1468, 2008 | Potency, µM (top dose mostly 57.7 µM), usual class: inhibitors | actives 0.39% (n = 280,000); further: nearly all actives have a fitted effect of over 55% in size
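FP of Alexa 594-tau after heparin (20 uM) induction. Substrate: human K18 P301L, 15 uM unlabeled, 0.24 uM labeled. Buffer 100 mM sodium acetate pH 7. 6 hr, 37 C.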
Numbers stand for hits; 0 = inactive; ? = inconclusive; - = not tested or not shown; ! = not confirmed by another sample; [ ] = another dose, or the depositor's remark. In the library only some 3% were active in any assay of this set; here they are far more common. Unless noted, the call rests on the fitted dose curve; in most records, active means well fitted curve in the direction sought with a large enough effect; inconclusive means small, poorly fitted or top-dose-only effect, or another doubt; inactive means no such curve, though single readings can be large; an effect the other way counts as inactive or inconclusive.

SMILES | Tau fluor counter | Tau ThT inhib | FBPA coupling cs | JMJD2E inh | Tau fibril FP
CC(C)c1cccc(O)c(=O)c1 | 0 | ? | 0 | 7.9µM | 0
COc1ccc(Cn2c(O)c(/C=N/NC(=O)c3ccccc3O)c(=O)[nH]c2=O)cc1 | ? | 22µM | 0 | 0 | 0
COC(=O)C12CC3=CC(CC3=O)Cc3ccccc3[C@@H]1CNC2=O (some centres undefined) | 0 | 0 | 0 | 0 | 0
C=CCn1c(O)c(C(C)=Nc2ccc(N(C)C)cc2)c(=O)[nH]c1=O | ? | 18µM | 0 | ? | 0
CC(=O)OCC(=O)C1CCC2C3CC=C4CC(O)CC[C@@]4(C)C3CC[C@]12C (some centres undefined) | 0 | 0 | 0 | 0 | 0
COc1cc2c(cc1OC)-c1c(O)c(OC)cc3c1[C@H](C2)N(C)CC3 | ? | 5µM | 0 | ? | 11µM
CCn1cc(C(=O)O)c(=O)c2cc(F)c(N3CCNCC3)cc21 | 0 | 0 | 0 | 16µM | 0
COc1ccccc1-n1c(O)c(C=NCc2ccc3c(c2)OCO3)c(=O)[nH]c1=O | 0 | 0 | 0 | 0 | 0
COc1ccc2c3c([nH]c2c1)C(C)=NCC3 | ? | ? | 0 | ? | 0
O=C1NC(=S)NC(=O)C1=Cc1cccn1-c1ccc(O)cc1 | ? | 25µM | 0 | 0 | 0
CCCCC/C=C\C/C=C\C/C=C\C/C=C\CCCC(=O)NCCCl | 0 | ? | 0 | - | 0
Cc1ccccc1-n1c(O)c(C(c2ccncc2)c2c(O)n(-c3ccccc3C)c(=O)[nH]c2=O)c(=O)[nH]c1=O | 0 | - | 0 | 18µM | ?
c1ccc2sc(C3(NCC4CC4)CCCCC3)cc2c1 | 0 | 0 | - | - | 0
COc1ccc(Cn2c(O)c(/C=N/NC(=O)c3ccccc3)c(=O)[nH]c2=O)cc1 | 0 | 0 | 0 | 0 | 0
O=C(N/N=C/c1c(O)n(Cc2ccc(F)cc2)c(=O)[nH]c1=O)c1ccccc1O | 0 | ? | 0 | 25µM | 0
CC[n+]1c(/C=C/C=C/c2ccc(N(C)C)cc2)sc2ccccc21 | 10µM[quencher] | 1.1µM | 0 | 0 | 6.3µM
COc1ccccc1N1C(=O)NC(=O)/C(=C\c2cnn(-c3ccccc3)c2)C1=O | 0 | ? | 0 | 0 | 0
COc1ccc(N2C(=O)NC(=O)/C(=C/c3ccc([N+](=O)[O-])s3)C2=O)cc1 | ? | - | 0 | 20µM | 32µM
CN1CCc2cc3c(c4c2[C@H]1Cc1ccccc1-4)OCO3 | - | - | -33.4 | - | -
CC(C)N1C(=O)/C(=C/C=C/c2ccco2)C(=O)N(Cc2ccco2)C1=O | 0 | 28.2µM | 0 | 0 | ?
COC(=O)C(C)Oc1cc(C)cc2oc(=O)c3c(c12)CCCC3 (centres undefined) | 0 | 0 | 0 | ? | 0
O=C(N/N=C/c1c(O)n(CCc2ccccc2)c(=O)[nH]c1=O)c1ccncc1 | 0 | ? | 0 | 28µM | 0
CCCCC/C=C\C/C=C\C/C=C\CCCCC(=O)NCCO | 0 | 0 | 0 | 0 | 0
Cl.Cl.Cl.Cl.Cl.Cl.N.N.N.N.NNNNN.NNNNN.O.O.[Ru].[Ru].[Ru] | ? | 22.4µM | 0 | 31.6µM | ?
N#CC(C#N)=Cc1ccc(O)cc1 | - | - | 0 | - | -
SMILES | Tau fluor counter | Tau ThT inhib | FBPA coupling cs | JMJD2E inh | Tau fibril FP
O=C1C=CC(=O)c2c(O)cccc21 | 7.08µM[quencher] | 11.2µM | 0 | 7.08µM | ?
c1ccc2c(N3CCNCC3)nsc2c1 | 0 | 22.4µM | 0 | ? | ?
C=CCSc1nc2c(c(-c3ccsc3)c1C#N)CN(C)CC2 | 20µM[quencher] | 14µM | 0 | ? | ?
CCOc1ccc2nc(N=Nc3c(O)[nH]c(=O)[nH]c3=O)sc2c1 | 0 | 4.5µM | 0 | 0 | 0
C/C(=N\NC(=O)c1ccccc1)c1c(O)n(Cc2ccccc2)c(=O)[nH]c1=O | ? | - | 0 | 25µM | 0
S=C(S)N1CCCC1 | 0 | 32µM | 0 | ? | ?
Nc1c2c(nc3ccccc13)CCN(Cc1ccccc1)C2 | - | - | 0 | - | -
NC(Cc1cc(O)c(O)cc1O)C(=O)O (centres undefined) | ? | 14µM | - | 13µM | ?
Cc1ccc(/C=C2\C(=O)NC(=S)N(c3ccc(F)cc3)C2=O)o1 | - | - | 0 | - | -
C=CCN1C(=O)/C(=C/c2ccc(N3CCOCC3)o2)C(=O)NC1=S | 0 | 0 | 0 | 0 | 0
CCCN(CCC)[C@@H]1CCc2c(F)ccc(O)c2C1 | 0 | 0 | - | 0 | 0
COc1ccc(CN2CCN(c3ncnc4sc5c(c34)CCCC5)CC2)cc1F | 0 | ? | - | - | 0
CC(C)[C@@]1(NC(=O)[C@@H]2C=C3c4cccc5[nH]cc(c45)C[C@H]3N(C)C2)O[C@@]2(O)[C@@H]3CCCN3C(=O)[C@H](Cc3ccccc3)N2C1=O | ? | 13µM | -40 | ? | ?
Cc1cc(C)cc(N2C(=O)NC(=O)/C(=C\c3cccn3-c3ccccc3)C2=O)c1 | 0 | 0 | 0 | 0 | 0
O=C1NC(=O)C(=Cc2ccccc2OCCOc2ccc([N+](=O)[O-])cc2)C(=O)N1 | 0 | ? | 0 | 0 | ?
Oc1ccc(Cl)cc1Cc1cc(Cl)ccc1O | 11µM[quencher] | ? | 0 | 0 | ?
CC1CC[C@@]2(OC1)O[C@@H]1[C@@H](O)[C@H]3C4CC[C@H]5C[C@@H](O[C@@H]6O[C@H](CO)[C@H](O[C@@H]7O[C@H](CO)[C@@H](O)[C@H](O[C@@H]8OC[C@@H](O)[C@H](O)[C@H]8O)[C@H]7O[C@@H]7O[C@H](CO)[C@@H](O)[C@H](O[C@@H]8O[C@H](CO)[C@@H](O)[C@H](O)[C@H]8O)[C@H]7O)[C@H](O)[C@H]6O)[C@H](O)C[C@]5(C)C4CC[C@]3(C)[C@H]1[C@@H]2C (some centres undefined) | 0 | 0 | 0 | 0 | 0
O=C1NC(=O)[C@]2(Cc3ccccc3N3CCN(c4ccccc4)CC32)C(=O)N1Cc1ccccc1 (some centres undefined) | 0 | 31.6µM | 0 | 0 | ?
CCN1CC2(OC(=O)c3ccccc3NC(C)=O)CCC(OC)[C@]34C1[C@H](CC23)[C@@]1(O)C[C@H](OC)[C@H]2CC4C1(O)[C@H]2OC (some centres undefined) | - | - | 0 | - | -
Oc1c(Br)cc(Br)cc1CN1CCN(Cc2ccccc2)CC1 | 0 | 0 | 0 | 0 | 0
CCOc1ccc(N2C(=O)NC(=O)/C(=C\c3cc(OC)c(OC)cc3[N+](=O)[O-])C2=O)cc1 | 0 | 14µM | 0 | - | ?
COc1cc2c(c3oc4cccc(O)c4c(=O)c13)C1C=CO[C@@H]1O2 (some centres undefined) | - | - | 0 | - | -
S=c1[nH]c2ccccc2[nH]1 | 0 | 0 | 0 | 0 | ?
C=C/C(=C/C(=O)C[C@H](C)C[C@@H](C)CC[C@H](O)[C@H](C)C(=O)C[C@@H](O)[C@H](C)[C@@H](C)OC(=O)C[C@@H](O)C1=C(C)C(=O)OC1=O)CC | 0[11.6 µM] | 0[11.5 µM] | 0 | - | 0[11.6 µM]
